Laboratory results published in the supplement of paper PMC10077471.
Whole data set: some 1,900 compounds, median “excess over highest single agent (ExcessHSA) synergy score, 6x6 matrix” near -83, cut for the lowest 2% near -370. Many of the other results were omitted from the sample, so the lowest values are more common in it than they were.

Each molecule was assayed on NCI-H446 (assay: excess over highest single agent (ExcessHSA) synergy score, 6x6 matrix; higher = less synergy (more negative = stronger synergy)). Details: 72 h; CellTiter-Glo viability.

Row | Compound | excess over highest single agent
1 | C/C=C1\NC(=O)[C@H]2CSSCC/C=C/[C@H](CC(=O)N[C@H](C(C)C)C(=O)N2)OC(=O)[C@H](C(C)C)NC1=O + Cc1sc2c(c1C)C(c1ccc(Cl)cc1)=N[C@@H](CC(=O)OC(C)(C)C)c1nnc(C)n1-2 [NCGC00250412-19] | -38.7
2 | CCNC(=O)c1cc2c(-c3cc(OCCN4CCCC4)c(Cl)cc3Cl)nc(N)nc2s1 + Cc1sc2c(c1C)C(c1ccc(Cl)cc1)=N[C@@H](CC(=O)OC(C)(C)C)c1nnc(C)n1-2 [NCGC00250412-19] | -89.1
3 | O=C1NC(=O)/C(=C/c2cccc(C(F)(F)F)c2)S1 + Cc1sc2c(c1C)C(c1ccc(Cl)cc1)=N[C@@H](CC(=O)OC(C)(C)C)c1nnc(C)n1-2 [NCGC00250412-19] | 75.6
4 | COc1cc(C(C)C)c(Oc2cnc(NC(CO)CO)nc2N)cc1I + Cc1sc2c(c1C)C(c1ccc(Cl)cc1)=N[C@@H](CC(=O)OC(C)(C)C)c1nnc(C)n1-2 [NCGC00250412-19] | -119
5 | CNC(=O)c1ccc2c(C(=Nc3cccc(CN(C)C)c3)c3ccccc3)c(O)[nH]c2c1 + Cc1sc2c(c1C)C(c1ccc(Cl)cc1)=N[C@@H](CC(=O)OC(C)(C)C)c1nnc(C)n1-2 [NCGC00250412-19] | 93.9
6 | CCCS(=O)(=O)Nc1ccc(F)c(C(=O)c2c[nH]c3ncc(-c4ccc(Cl)cc4)cc23)c1F + Cc1sc2c(c1C)C(c1ccc(Cl)cc1)=N[C@@H](CC(=O)OC(C)(C)C)c1nnc(C)n1-2 [NCGC00250412-19] | -108
7 | CCCS(=O)(=O)Nc1ccc(F)c(C(=O)c2c[nH]c3ncc(Cl)cc23)c1F + Cc1sc2c(c1C)C(c1ccc(Cl)cc1)=N[C@@H](CC(=O)OC(C)(C)C)c1nnc(C)n1-2 [NCGC00250412-19] | -97.1
8 | OCc1ccc(-c2ccc(-c3ccc(CO)s3)o2)s1 + Cc1sc2c(c1C)C(c1ccc(Cl)cc1)=N[C@@H](CC(=O)OC(C)(C)C)c1nnc(C)n1-2 [NCGC00250412-19] | 33.9
9 | c1ccc2c(Cc3c[nH]c4ccccc34)c[nH]c2c1 + Cc1sc2c(c1C)C(c1ccc(Cl)cc1)=N[C@@H](CC(=O)OC(C)(C)C)c1nnc(C)n1-2 [NCGC00250412-19] | -83.3
10 | COc1cc(NCc2ccc3nc(N)nc(N)c3c2C)cc(OC)c1OC + Cc1sc2c(c1C)C(c1ccc(Cl)cc1)=N[C@@H](CC(=O)OC(C)(C)C)c1nnc(C)n1-2 [NCGC00250412-19] | -213
11 | Oc1ccc(C2=Cc3ccc(O)cc3OC2)cc1 + Cc1sc2c(c1C)C(c1ccc(Cl)cc1)=N[C@@H](CC(=O)OC(C)(C)C)c1nnc(C)n1-2 [NCGC00250412-19] | -209
12 | Cn1c(=O)c2c(ncn2CC(O)CO)n(C)c1=O (configuration not stated) + Cc1sc2c(c1C)C(c1ccc(Cl)cc1)=N[C@@H](CC(=O)OC(C)(C)C)c1nnc(C)n1-2 [NCGC00250412-19] | -73.2
13 | O=C(C[C@@H]1C/C=C/CCC(=O)O[C@H](c2ccccc2)CNC1=O)NCc1ccc(Cl)cc1 + Cc1sc2c(c1C)C(c1ccc(Cl)cc1)=N[C@@H](CC(=O)OC(C)(C)C)c1nnc(C)n1-2 [NCGC00250412-19] | -98.1
14 | CC(NCc1ccc2c(c1)nc(NC(=O)c1ccc(-c3cn[nH]c3)s1)n2CC(C)(C)O)C(C)(C)C (configuration not stated) + Cc1sc2c(c1C)C(c1ccc(Cl)cc1)=N[C@@H](CC(=O)OC(C)(C)C)c1nnc(C)n1-2 [NCGC00250412-19] | -312
15 | Cn1c2cc([S+](C)[O-])sc2c2cnn(Cc3cccc(N)c3)c(=O)c21 (configuration not stated) + Cc1sc2c(c1C)C(c1ccc(Cl)cc1)=N[C@@H](CC(=O)OC(C)(C)C)c1nnc(C)n1-2 [NCGC00250412-19] | -110
16 | CNc1nc(Nc2ccc(C(=O)N3CCOCC3)cc2OC)ncc1Cl + Cc1sc2c(c1C)C(c1ccc(Cl)cc1)=N[C@@H](CC(=O)OC(C)(C)C)c1nnc(C)n1-2 [NCGC00250412-19] | 436
17 | COC(=O)c1ccc2c(C(=Nc3ccc(N(C)C(=O)CN4CCN(C)CC4)cc3)c3ccccc3)c(O)[nH]c2c1 + Cc1sc2c(c1C)C(c1ccc(Cl)cc1)=N[C@@H](CC(=O)OC(C)(C)C)c1nnc(C)n1-2 [NCGC00250412-19] | -229
18 | CC(C)C(=O)Nc1ncc(-c2cc(C(F)F)nn2-c2c(Cl)cccc2Cl)s1 + Cc1sc2c(c1C)C(c1ccc(Cl)cc1)=N[C@@H](CC(=O)OC(C)(C)C)c1nnc(C)n1-2 [NCGC00250412-19] | -105
19 | C=C1C(=O)[C@]23[C@H](O)[C@H]1CC[C@H]2[C@@]12CO[C@]3(O)[C@@H](O)[C@@H]1C(C)(C)CC[C@@H]2O + Cc1sc2c(c1C)C(c1ccc(Cl)cc1)=N[C@@H](CC(=O)OC(C)(C)C)c1nnc(C)n1-2 [NCGC00250412-19] | -378

Row | Compound | excess over highest single agent
20 | CC(O)(C#Cc1ccc2c(c1)N(c1nc(N)ncc1Cl)CC2)c1nccs1 (configuration not stated) + Cc1sc2c(c1C)C(c1ccc(Cl)cc1)=N[C@@H](CC(=O)OC(C)(C)C)c1nnc(C)n1-2 [NCGC00250412-19] | 54
21 | CCOC(=O)/C=C/[C@H](C[C@@H]1CCNC1=O)NC(=O)[C@@H](CC(=O)[C@@H](NC(=O)c1cc(C)on1)C(C)C)Cc1ccc(F)cc1 + Cc1sc2c(c1C)C(c1ccc(Cl)cc1)=N[C@@H](CC(=O)OC(C)(C)C)c1nnc(C)n1-2 [NCGC00250412-19] | -127
22 | CN(C)C[C@@H]1CCn2cc(c3ccccc32)C2=C(C(=O)NC2=O)c2cn(c3ccccc23)CCO1 + Cc1sc2c(c1C)C(c1ccc(Cl)cc1)=N[C@@H](CC(=O)OC(C)(C)C)c1nnc(C)n1-2 [NCGC00250412-19] | -125
23 | CN1c2ccccc2C(=O)N2CCc3c([nH]c4ccccc34)[C@@H]21 + Cc1sc2c(c1C)C(c1ccc(Cl)cc1)=N[C@@H](CC(=O)OC(C)(C)C)c1nnc(C)n1-2 [NCGC00250412-19] | -226
24 | O=C(C=Cc1ccc(C=CC(=O)Nc2ccc(C3=NCCN3)cc2)cc1)Nc1ccc(C2=NCCN2)cc1 + Cc1sc2c(c1C)C(c1ccc(Cl)cc1)=N[C@@H](CC(=O)OC(C)(C)C)c1nnc(C)n1-2 [NCGC00250412-19] | -46.7
25 | O=C1[C@H](Cc2ccc(O)cc2)N2C(=O)CCN(C(=O)NCc3ccccc3)[C@H]2CN1Cc1cccc2ccccc12 + Cc1sc2c(c1C)C(c1ccc(Cl)cc1)=N[C@@H](CC(=O)OC(C)(C)C)c1nnc(C)n1-2 [NCGC00250412-19] | -294
26 | C[C@H](NCc1ccc2c(c1)nc(NC(=O)c1ccc(-c3cn[nH]c3)s1)n2CCc1ccccc1)C(C)(C)C + Cc1sc2c(c1C)C(c1ccc(Cl)cc1)=N[C@@H](CC(=O)OC(C)(C)C)c1nnc(C)n1-2 [NCGC00250412-19] | -305
27 | O=C(NOC[C@H](O)CO)c1ccc(F)c(F)c1Nc1ccc(I)cc1F + Cc1sc2c(c1C)C(c1ccc(Cl)cc1)=N[C@@H](CC(=O)OC(C)(C)C)c1nnc(C)n1-2 [NCGC00250412-19] | -276
28 | COc1ccc(-c2ccc3ncc4c(c3c2)n(-c2ccc(N3CCNCC3)c(C(F)(F)F)c2)c(=O)n4C)cn1 + Cc1sc2c(c1C)C(c1ccc(Cl)cc1)=N[C@@H](CC(=O)OC(C)(C)C)c1nnc(C)n1-2 [NCGC00250412-19] | -20.2
29 | CCS(=O)(=O)Nc1ccc2[nH]c(O)c(C(=Nc3ccc(CN4CCCCC4)cc3)c3ccccc3)c2c1 + Cc1sc2c(c1C)C(c1ccc(Cl)cc1)=N[C@@H](CC(=O)OC(C)(C)C)c1nnc(C)n1-2 [NCGC00250412-19] | -393
30 | CCCCOc1c(C(=O)c2c(F)cc(C)cc2F)c[nH]c2nncc1-2 + Cc1sc2c(c1C)C(c1ccc(Cl)cc1)=N[C@@H](CC(=O)OC(C)(C)C)c1nnc(C)n1-2 [NCGC00250412-19] | -375
31 | CN(c1ncccc1CNc1nc(Nc2ccc3c(c2)CC(=O)N3)ncc1C(F)(F)F)S(C)(=O)=O + Cc1sc2c(c1C)C(c1ccc(Cl)cc1)=N[C@@H](CC(=O)OC(C)(C)C)c1nnc(C)n1-2 [NCGC00250412-19] | -151
32 | CC(C)(O)Cn1c(NC(=O)c2ccc(-c3cn[nH]c3)s2)nc2cc(CN3CCOCC3)ccc21 + Cc1sc2c(c1C)C(c1ccc(Cl)cc1)=N[C@@H](CC(=O)OC(C)(C)C)c1nnc(C)n1-2 [NCGC00250412-19] | -423
33 | Cc1ccc(S(=O)(=O)Nc2cc(Cl)ccc2C(=O)Nc2nc(-c3ccccc3)cs2)cc1 + Cc1sc2c(c1C)C(c1ccc(Cl)cc1)=N[C@@H](CC(=O)OC(C)(C)C)c1nnc(C)n1-2 [NCGC00250412-19] | 214
34 | CC(=O)NCC(=O)N1[C@@H]2CC[C@H]1c1ccc(Nc3ncc(C(F)(F)F)c(NC4CCC4)n3)cc12 + Cc1sc2c(c1C)C(c1ccc(Cl)cc1)=N[C@@H](CC(=O)OC(C)(C)C)c1nnc(C)n1-2 [NCGC00250412-19] | -534
35 | CS(=O)(=O)c1cccc(CNc2nc(Nc3ccc4c(c3)CCC(=O)N4)ncc2C(F)(F)F)c1 + Cc1sc2c(c1C)C(c1ccc(Cl)cc1)=N[C@@H](CC(=O)OC(C)(C)C)c1nnc(C)n1-2 [NCGC00250412-19] | 58.6
36 | COc1ccc(-c2nc(N3CCOCC3)c3sc(CN(C)c4ncc(C(=O)NO)cn4)cc3n2)cn1 + Cc1sc2c(c1C)C(c1ccc(Cl)cc1)=N[C@@H](CC(=O)OC(C)(C)C)c1nnc(C)n1-2 [NCGC00250412-19] | -105
37 | Cn1c(=O)c(F)c(Nc2ccc(I)cc2F)c2c(=O)n(C[C@@H](O)CO)cnc21 + Cc1sc2c(c1C)C(c1ccc(Cl)cc1)=N[C@@H](CC(=O)OC(C)(C)C)c1nnc(C)n1-2 [NCGC00250412-19] | -396
